ChEMBL document CHEMBL3988442, “University of Dundee, Small-Polar-MMV Screening Library” (2021)
About 13,000 (27%) of roughly 48,000 compounds showed an effect of 50% or more. Some of the results follow.

Test system: Wolbachia pipientis
Test: Anti-Wolbachia Cell-Based Screen
Format: functional
Parameters: scale not given: in the data most compounds retested in dose-response had high values
Conditions: 5 µM

Row | SMILES | Percent Effect [%]
1 | CC(CO)N(C)C(=O)c1cn(-c2ccc(Br)cc2)cn1 (stereo unspecified) | -3.083
2 | Cc1ccc(-c2nnc(NC(=O)c3ccn(C)c(=O)c3)[nH]2)s1 | 1.444
3 | FC(F)(F)CCc1ncnn1-c1ccc2c(c1)OCO2 | -6.748
4 | CN(CCNC(=O)Nc1nccs1)Cc1ccc(F)cc1 | 98.5
5 | CCN1CCC(NC(=O)Cn2cc(C)c3ccccc32)CC1 | -38.76
6 | COc1cccc(OC)c1C(=O)N1CCN(c2ccccc2F)CC1 | -1.098
7 | COCC(=O)NC[C@]1(O)CN(Cc2ccc3c(c2)OCCO3)C[C@H]1O | 114.3
8 | O=C(CNC1CCc2ncnn2C1)NCCc1cccs1 (stereo unspecified) | 2.681
9 | CCN(CC)C1(Cc2cc(COC)on2)COC1 | -6.864
10 | COCCOCC(=O)N(C)Cc1ccc(OCc2cccs2)cc1 | 0.8009
11 | O=C(c1cnco1)N1CCCC(Cc2cccc3ncccc23)C1 (stereo unspecified) | -11.15
12 | CCNC(=O)NC(=O)CN1CCC(c2c[nH]c3ccc(OC)cc23)CC1 | -12.44
13 | Cc1occc1C(=O)N1CCC(C(O)c2ccc(F)cc2)CC1 (stereo unspecified) | -2.674
14 | O=C(C1CCCN(C2CCOCC2)C1)N1CCc2ncccc2C1 (stereo unspecified) | 101.2
15 | Cc1[nH]ccc1C(=O)N1CCC2(CC1)c1nc[nH]c1CCN2S(C)(=O)=O | -18.24
16 | CS(=O)(=O)c1nnc(NC(=O)CCc2cccc(Cl)c2)[nH]1 | -4.467
17 | CC(C)(C)n1cc(CNC2CCN(C(=O)c3ccncc3)CC2)cn1 | -2.234
18 | C=Cn1ncc(CN2C[C@@H]3C[C@@H](O)CN3C[C@H]2Cc2ccccc2)c1C | 130.9
19 | O=C1CCCN1CCc1noc(-c2ccc(Cl)cc2)n1 | 5.135
20 | C=Cn1ncc(CN2C[C@@H]3CCCN3C[C@H]2Cc2ccccc2)c1C | 116.6
21 | COC(=O)CCCC(=O)N1CCCCC1c1ccc(F)cc1 (stereo unspecified) | -3.374
22 | CC(C(=O)N1CCCCCC1)N1CCN(Cc2nccn2C)CC1 (stereo unspecified) | 103.6
23 | CC(C)N(C)Cc1cnc2n1CCN(Cc1ccc(F)cc1)C2.O=C(O)C(F)(F)F.O=C(O)C(F)(F)F | 108.1
24 | CCCc1cc(NC2CCc3ncnn3C2)n2ncnc2n1 (stereo unspecified) | -15.24
25 | COCCN1CCC(CN(CC2CCCO2)C(=O)CNC(C)=O)CC1 (stereo unspecified) | 106.5
26 | Cc1cccc(CN2CCc3ncnc(N4CCN(C)CC4)c3CC2)n1.O=C(O)C(F)(F)F.O=C(O)C(F)(F)F | 101.7

Row | SMILES | Percent Effect [%]
27 | CS(=O)(=O)NCCCN1CCCCC1c1cc2ccccc2[nH]1 (stereo unspecified) | 5.136
28 | CC(C)c1nn(C)c(N(C)C)c1CNC1CCN(C2CC2)CC1.Cl | -24.68
29 | NC(=O)Cn1ccnc1C1CCCN(Cc2nc3ccccc3s2)C1 (stereo unspecified) | 1.02
30 | Cc1cc(C)n(-c2ccc(C(=O)NCC(CO)Cc3ccco3)cc2)n1 (stereo unspecified) | 116.9
31 | CN1CC(c2ccccc2)CC12CCN(C(=O)c1ccc(Cl)cc1)CC2 (stereo unspecified) | -14.14
32 | COc1ccccc1NC(=O)c1[nH]nc(C(C)C)c1Br | -4.147
33 | Cc1ccc(NCc2ncc(C(C)(C)C)o2)c(Cl)c1 | -11.33
34 | c1ccn2c(SCC3CN=C(N4CCOCC4)S3)ncc2c1 (stereo unspecified) | 6.715
35 | Cc1noc([C@H]2C[C@@H]3CCN(c4nnc(C)s4)C[C@H]3O2)n1.O=C(O)C(F)(F)F | 107.3
36 | CCc1nnc2n1CCN(Cc1ccc(C(=O)N3CCCC3)cc1)C2 | 0.2623
37 | Cc1cc(CSc2ccccn2)on1 | -1.483
38 | CC(Cn1cccn1)NC(=O)NCCc1cnn(C)c1 (stereo unspecified) | -2.639
39 | Oc1cc(CCC2CCCCN2)cc(-c2cccnc2)c1 (stereo unspecified) | 13.71
40 | CCN(CC)C(=O)Cn1c(=O)n(Cc2ccco2)c2ncccc21 | 92.26
41 | CCOc1ncccc1C(=O)N1CCCC(n2nc(C)nc2C)C1 (stereo unspecified) | -3.094
42 | O=C(NCCCN1CCN(c2ncccn2)CC1)NCC1CCCO1 (stereo unspecified) | 8.99
43 | Cc1ccoc1C(=O)N1CCC(n2cc(-c3ccsc3)nn2)CC1 | -24.55
44 | CSCCN(C)Cc1ccc(F)cc1C#N | -7.692
45 | C=Cc1cccc(CN2C[C@H]3CC[C@@H]2CN(Cc2c(C)noc2C)C3)c1 | -8.639
46 | Cl.Cn1cc(CNC2CCC(O)CC2)c(-c2cc3ccccc3o2)n1 (stereo unspecified) | 4.474
47 | CN(C)CCn1c([C@@H]2CCCO2)cc2cccnc21.Cl | 90.46
48 | CC(C)CN1C[C@H]2CCN(C(=O)C3CCCO3)CC[C@H]2S1(=O)=O (stereo partly specified) | -18.66
49 | CN1CCCN(c2cnn(Cc3ccncc3)c(=O)c2)CC1 | -30.12
50 | O=C(NC[C@H]1OC[C@@H](NC2CCOCC2)[C@@H]1O)C1CCCC1 | -16.92
51 | O=C(CCc1ccsc1)N(Cc1ccccn1)C1CC1 | 0.03996
52 | Cc1cc(C)n(CC2CN(CC(=O)Nc3c(C)n[nH]c3C)CCO2)n1 (stereo unspecified) | -5.671

Row | SMILES | Percent Effect [%]
53 | CN(CC(=O)NC(Cc1ccsc1)c1cccnc1)Cc1ccccn1.Cl (stereo unspecified) | 89.62
54 | CC(C)CN1CC(C(=O)NCCc2ccc(OC(F)F)cc2)CC1=O (stereo unspecified) | -18.94
55 | O=C(N[C@@H]1CN(Cc2ccsc2)[C@@H]2CCCO[C@@H]21)C1CC1 | -8.929
56 | CN(C)C(=O)CN1C[C@@H]2CC[C@H](C1)N(Cc1cc(F)ccc1F)C2 | 15.49
57 | Cc1nsc(NCc2ccc(S(=O)(=O)N(C)C(C)C)cc2)n1 | 22.68
58 | CCCC1(CO)CCCN(C(=O)CN2CCN(CC)CC2)C1 (stereo unspecified) | 98.5
59 | CCCN1CCC(CC(=O)N2CCC(C(O)c3nccn3C)CC2)CC1 (stereo unspecified) | 109.9
60 | COCc1nc2cc(NCc3sc(C)nc3C)ccc2o1 | 1.098
61 | CNC(=O)Cc1ccccc1NC(=O)C1CCCC1 | 5.338
62 | Cc1cc(C)n(C2CCN(S(C)(=O)=O)CC2)n1 | 88.3
63 | CC(O)CNc1c(NCc2ccco2)c(=O)c1=O (stereo unspecified) | 135.5
64 | Cc1n[nH]c(C2CN(CC(=O)NCc3ccco3)CCO2)n1 (stereo unspecified) | 14.88
65 | COc1ccnc(N2CCN(C(=O)CN3CCCC3=O)CC2)n1 | -1.755
66 | COCCN(Cc1ccccn1)C(=O)CC1OCCc2sccc21 (stereo unspecified) | 9.879
67 | CCOC1COC2(CCN(c3cccc(C)n3)CC2)C1.O=C(O)C(F)(F)F (stereo unspecified) | 89.3
68 | CC(C)NC(=O)C1CCc2nnc(CNC(=O)C3CC3)n21 (stereo unspecified) | 113.3
69 | CC(C)=CCC1(CO)CCCN(S(C)(=O)=O)C1 (stereo unspecified) | -9.202
70 | CC(C)n1ccnc1CN1CCCN(C(=O)c2cccnc2O)CC1 | 3.954
71 | O=C(NCCCNC(=O)C1CCC1)NCCn1cccc1 | -4.539
72 | Cc1oc(C(=O)O)cc1S(=O)(=O)Nc1ccccc1F | 96.87
73 | Cc1ccc(CNCc2cccc3cccnc23)c(OC2CCOC2)c1 (stereo unspecified) | -38.45
74 | CN1CCC(CN2CCC3(CCCN(Cc4ccoc4)C3)C2=O)CC1.O=C(O)C(F)(F)F.O=C(O)C(F)(F)F (stereo unspecified) | 107.1
75 | Cc1ccc(N2C[C@H]3CCC[C@@H](CN4CCOCC4)[C@H]3C2)nn1.O=C(O)C(F)(F)F | 7.309
76 | O=C(O)C(F)(F)F.O=C([C@H]1CCCO1)N1CCOC2(CCCN(c3ncccc3F)C2)C1 (stereo partly specified) | 94.35
77 | Cc1ccc(CN2CCC(F)(F)C3(CCN(c4cnccn4)C3)C2)o1.O=C(O)C(F)(F)F.O=C(O)C(F)(F)F (stereo unspecified) | 15.24
78 | CCc1nnsc1-c1nc(C(C)C)nn1-c1ccc2c(c1)OCO2 | 11.97

Row | SMILES | Percent Effect [%]
79 | Cc1ccsc1C(=O)N1CCCn2nnc(Cn3cccn3)c2C1 | -8.648
80 | c1ccc(C2CCCN(c3cncc(-n4cccn4)n3)CC2)cc1 (stereo unspecified) | 13.07
81 | CCOc1ccccc1CN(CC)Cc1ccc(S(C)(=O)=O)cc1 | 14.95
82 | CC(C)NC(=O)CCNC(=O)c1c(Br)c2ccccc2n1C | 2.193
83 | CNC(=O)[C@@H](c1ccccc1OC)N1CCC[C@H]1C(=O)NCCN(C)C.Cl.Cl | -2.091
84 | O=C(c1ccno1)N1CC(c2nc(-c3ccco3)no2)C1 | 0.6255
85 | COc1ccc(C)cc1C(=O)N1C[C@@H](CN(C)CCO)[C@@H](CO)C1 | -25.29
86 | Cc1nc(C)n(CC2CCCN2CC(=O)NCCc2ccccc2)n1 (stereo unspecified) | 5.202
87 | c1ccc2sc(CN3CCOC(Cn4cncn4)C3)nc2c1 (stereo unspecified) | -2.125
88 | Cc1cccc2c(=O)c(C(=O)N3CCCC4(CN(C)C(=O)O4)C3)c[nH]c12 (stereo unspecified) | 3.697
89 | Cc1ccccc1-c1noc(CN2CCC(c3ccn[nH]3)CC2)n1 | -44.64
90 | COCCN(C)CCN1CC2(CCN(C3CCCNC3)CC2)OC1=O (stereo unspecified) | -6.573
91 | Cc1nc(C)n(C2CCCN(C(=O)c3ccc(N(C)C)nn3)C2)n1 (stereo unspecified) | -4.997
92 | Cc1ccsc1C(=O)N1Cc2ccccc2C2(CCN(C)CC2)C1 | 0.4591
93 | CCCC(O)CN1CCC(=O)N(Cc2ccccc2)Cc2ccccc21 (stereo unspecified) | 123.8
94 | CNC(=O)[C@@H]1[C@@H](c2ccccc2)CN2CCN(Cc3ccccn3)C[C@H]12 | 89.14
95 | CCN1CC(C(=O)N2CC(Oc3ccccc3F)C2)CC1=O (stereo unspecified) | -11.41
96 | CN1Cc2cc(F)ccc2N(CC(O)C(F)(F)F)CCC1=O (stereo unspecified) | 104.4
97 | O=C(NCCC(=O)N1CCCCCC1)c1c(O)cc(F)cc1F | 4.152
98 | Cc1ccccc1S(=O)(=O)NC(=O)C1(c2cccc(Cl)c2)CC1 | 3.29
99 | CN(CC(F)(F)F)C(=O)c1ccc(F)c(NS(C)(=O)=O)c1 | -3.424
100 | CC(=O)Nc1nc(CN2CCOC(Cn3cc(C)cn3)C2)cs1 (stereo unspecified) | 2.495
101 | Cc1cc(F)ccc1N1CCCC(NS(=O)(=O)CCCF)C1=O (stereo unspecified) | -6.348
